Results: PubChem BioAssay AID463173 (ICCB-Longwood Screening Facility, Harvard Medical School, 2010)
About 4,300 (8.3%) of roughly 52,000 compounds were called active. The list comes from a sample in which actives are over-represented; it also holds similar structures and randomly drawn compounds. A number with no mark means an inactive call. Rule as the data show it: active = survival mostly below about 52% (no sharp cut-off); inactive = mostly above about 56%.

system: DeltatarO mutant; test: S. aureus survival, RN4220 and DeltatarO strains – OD600, teichoic acid synthesis inhibitors, primary screen (AID 463173); conditions: S. aureus RN4220 wild type/DeltatarO growth, OD600, 18 h, active compounds read low, screened at 18.75 µg/mL (by protocol)

**Q.** Which survival does the source give for Cc1ccccc1N(C)C(=O)c1noc2c1COc1ccccc1-2 here?
**A.** 72%

**Q.** For COc1cc(/C=C/c2nc3cc(Cl)ccc3c(=O)n2-c2cccc(C(F)(F)F)c2)cc(OC)c1OC, which survival is on record?
**A.** 96%

**Q.** With CCOc1cc(S(=O)(=O)NCCc2c(C)[nH]c3ccc(C)cc23)ccc1Br as the molecule, how does the survival read?
**A.** 92%

**Q.** How did the survival turn out when Cc1cccc(NS(=O)(=O)c2ccc3c(c2)CCN3C(=O)C2CCC2)c1 was run?
**A.** 69%

**Q.** Fc1ccc(Cn2c(-c3cccc(Br)c3)nc3ccccc32)cc1 was tested. Which survival did it give?
**A.** 109%

**Q.** For CCOc1ccc(C(=O)Nc2nc(-c3ccc(Br)cc3)ns2)cc1, which survival is on record?
**A.** 76%

**Q.** With Cc1cccc(C)c1Nc1c(-c2ccc(Cl)s2)nc2ncccn12 as the molecule, how does the survival read?
**A.** 103%

**Q.** Cc1ccc(CNC(=O)c2cc(-c3ccc(Cl)cc3)on2)cc1 was tested. Which survival did it give?
**A.** 93%

**Q.** How did the survival turn out when Cc1ccc(-n2c3c(cc(-c4nc(-c5ccc(Cl)cc5)cs4)c2=O)C(=O)CC(C)(C)C3)cc1 was run?
**A.** 79%

**Q.** How did the survival turn out when Cc1cn(S(=O)(=O)c2ccc(F)c(Cl)c2)cn1 was run?
**A.** 91%

**Q.** C=CCC(NCc1ccco1)c1ccccc1 (stereo unspecified) was tested. Which survival did it give?
**A.** 69%

**Q.** O=C(Cn1cc(SCc2ccc(C(F)(F)F)cc2)c2ccccc21)N1CCOCC1 was tested. Which survival did it give?
**A.** 85%

**Q.** How did the survival turn out when COc1ccc(NC(=O)Cn2c(SCc3ccc(F)cc3)nc3cccnc32)cc1OC was run?
**A.** 74%

**Q.** For COc1ccc(NC(=O)C2=CC(c3ccc4c(c3)OCO4)=NS(=O)(=O)N2C)cc1, which survival is on record?
**A.** 88%

**Q.** Which survival does the source give for CCOCCCNC(=O)c1c(NC(=O)c2nc(SC)ncc2Cl)sc2c1CCCC2 here?
**A.** 64%

**Q.** For Cc1ccc(N2CCN(Cc3nnc(-c4ccccc4F)o3)CC2)c(C)c1, which survival is on record?
**A.** 22% (active)

**Q.** Which survival does the source give for COc1ccc(Nc2ncc(C(=O)Nc3ccc(F)cc3F)c3ccccc23)cc1 here?
**A.** 35% (active)

**Q.** With Cn1c(=O)c2c(ncn2CC(=O)Nc2cccc(C(F)(F)F)c2)n(C)c1=O as the molecule, how does the survival read?
**A.** 71%

**Q.** For NC(=O)c1cc2ccc(O)cc2oc1=O, which survival is on record?
**A.** 74%

**Q.** With Cc1nn(C(=O)COc2ccc(Cl)cc2)c(C)c1Sc1ccccc1 as the molecule, how does the survival read?
**A.** 87%

**Q.** For COc1cccc(C(=O)NCC(=O)OCc2cc(=O)n3nc(C)sc3n2)c1, which survival is on record?
**A.** 116%

**Q.** Which survival does the source give for CCc1ccc(C(=O)CC2(O)C(=O)N(C(C)C)c3ccccc32)cc1 (stereo unspecified) here?
**A.** 79%

**Q.** For COC(=O)c1ccc(Cl)cc1NC(=O)NC(C)c1c(-n2cccc2)sc(C)c1C (stereo unspecified), which survival is on record?
**A.** 19% (active)

**Q.** For CCn1c(=O)cc(OCC(=O)NCc2ccccc2Cl)c2ccccc21, which survival is on record?
**A.** 40% (active)

**Q.** COc1ccc(C(=O)Nc2ccc3oc(-c4cccnc4)nc3c2)cc1OC was tested. Which survival did it give?
**A.** 62%

**Q.** COc1ccccc1CNC(=O)Cn1nc(C)n2cccc2c1=O was tested. Which survival did it give?
**A.** 94%

**Q.** Which survival does the source give for COc1ccc(CC(=O)Nc2ccc3nc(Nc4cccc(Cl)c4)cc(C)c3c2)cc1OC here?
**A.** 46% (active)

**Q.** With CCc1cccc(NC(=O)C2CCCN(S(=O)(=O)c3cccs3)C2)c1 (stereo unspecified) as the molecule, how does the survival read?
**A.** 80%

**Q.** For CCc1ccccc1NC(=O)Cn1cc(C(=O)c2ccc(Cl)cc2)c(=O)c2ccc(C)nc21, which survival is on record?
**A.** 78%

**Q.** Which survival does the source give for COc1cccc(CNC(=O)c2nn(C)c3c2CSc2ccccc2-3)c1 here?
**A.** 75%

**Q.** How did the survival turn out when O=C(CC1Nc2cccc3cccc(c23)NC1=O)Nc1ccc(F)cc1 (stereo unspecified) was run?
**A.** 111%

**Q.** CCc1ccc(S(=O)(=O)c2nnn3c2nc(N2CCOCC2)c2sccc23)cc1 was tested. Which survival did it give?
**A.** 83%

**Q.** CCc1ccc(CN(C(=O)c2nc(SC)ncc2Cl)C2CCS(=O)(=O)C2)cc1 (stereo unspecified) was tested. Which survival did it give?
**A.** 71%

**Q.** How did the survival turn out when Cc1cn2c(=O)cc(COC(=O)COc3ccc(F)cc3)nc2s1 was run?
**A.** 70%

**Q.** For Cc1cc(NC(=O)C2CCC(CNS(=O)(=O)c3ccc(Br)s3)CC2)ccc1Br (stereo unspecified), which survival is on record?
**A.** 93%

**Q.** COc1ccc2c(c1)Cc1sc(NC(=O)c3cccc(F)c3)nc1-2 was tested. Which survival did it give?
**A.** 67%

**Q.** How did the survival turn out when Cc1ccc2nc(Cl)c3cc(C(=O)N4CCCC(C)C4)sc3c2c1 (stereo unspecified) was run?
**A.** -7% (active)

**Q.** With CCCN(CCC)CCCNC(=O)C1CCN(c2nc3ccc(CC)cc3s2)CC1 as the molecule, how does the survival read?
**A.** 54%

**Q.** How did the survival turn out when COc1cc(C(=O)OCc2cc(=O)n3ccsc3n2)cc(OC)c1OC was run?
**A.** -2% (active)

**Q.** For COC(=O)c1ccc(Cl)cc1NC(=O)Nc1nnc(N(C)C2CCCCC2)s1, which survival is on record?
**A.** 81%

**Q.** How did the survival turn out when COc1ccc(-c2cc3ccc(O)c(CN4CCCC4)c3oc2=O)cc1OC was run?
**A.** 116%

**Q.** Cc1cc(N2CCC(C)CC2)nc2ccc(NC(=O)Cc3ccccc3Br)cc12 was tested. Which survival did it give?
**A.** 46% (active)

**Q.** Which survival does the source give for Cc1ccc(NC(=O)Cc2coc3ccc(C(C)C)cc23)cc1Cl here?
**A.** 37% (active)

**Q.** Cn1nc(C(=O)NCc2ccc(Cl)cc2)c2c1-c1ccccc1SC2 was tested. Which survival did it give?
**A.** 78%

**Q.** With Cc1cc(OC(=O)c2cc(-c3ccc4c(c3)OCCO4)on2)ccc1Cl as the molecule, how does the survival read?
**A.** -1% (active)

**Q.** Which survival does the source give for CC1=C(C(=O)OC2CCCC2)C(c2ccccc2Cl)CC(=O)N1 (stereo unspecified) here?
**A.** 70%
